In the supplement of paper PMC10477191:
± gives the standard deviation of the averaged measurements.

What follows are compounds tested on Drosophila virilis antennal basiconic sensillum AB4 (assay: odor-evoked OSN spike response (post minus pre-stimulus); higher = stronger neuronal excitation). Details: odor dilution: 10^-4.
Experimental: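 Single sensillum recordings from antennal basiconic sensilla of D. virilis. A 500 ms pulse of odorant (10^-4 in mineral oil or DMSO) was delivered; the response is the change in spike frequency between the 1 s pre- and post-stimulus windows (spikes/s).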

SMILES	odor-evoked OSN spike response [spikes/s]
C[C@H]1CCC[C@@]2(C)CCCC[C@]12O [geosmin]	102 ± 21
